Source: PubChem
HCMV antiviral = inhibitors of human cytomegalovirus. HFF cells, HCMV-luciferase reporter, 72 h; active compounds read low. activity change, negative = inhibition, % at 57.5 µM. 410,000 compounds, 4.5% hits; in the data active = activity change below about -60%; inconclusive = no clear call, values can overlap the other calls; inactive = above about -39%
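HFF cells seeded 16 h at 37C, treated with compounds, infected with luciferase-reporter HCMV at MOI 1 PFU/cell; luciferase read at 72 h post infection, normalized to buffer-only and Salinomycin controls.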
VACV mCherry inh = inhibitors of vaccinia virus infection (mCherry reporter signal); Vaccinia virus mCherry reporter infection, fluorescence; Potency, µM (top dose mostly 36.5 µM), for inactives: top-dose activity change, negative = inhibition, usual class: inhibitors; 310,000 compounds, 0.63% hits; AID 720579; calls by dose curve; tested in A549 cells; note: potency is the fitted concentration of half-maximal effect; nearly all actives have a fitted effect of over 35% in size
FMDV antiviral = foot and mouth disease virus antiviral activity; FMDV antiviral cell-based qHTS; 410,000 compounds, 1.2% hits; Potency, µM (doses to about 57.9 µM), inactives show top-dose activity change, negative = inhibition, hits mostly inhibitors; calls by dose curve; tested in HEK293T cells; note: read-out not given here; potency is the fitted concentration of half-maximal effect; nearly all actives have a fitted effect of over 45% in size
MARV entry inh = inhibitors of Marburg virus binding or cell entry. 300,000 compounds, 1.8% hits. Potency, µM (top dose mostly 37.8 µM), without a hit: at the top dose activity change, negative = inhibition, hits mostly inhibitors. Marburg virus pseudotyped entry inhibition, cell reporter; calls by dose curve; tested in HEK293 cells; note: potency is the fitted concentration of half-maximal effect
LASV entry inh = Lassa virus entry inhibition. Lassa virus pseudotype entry inhibition, cell reporter. 300,000 compounds, 1.2% hits. AID 540256. Potency, µM (titrated, usually from 37.9 µM), without a hit: at the top dose activity change, negative = inhibition, usual class: inhibitors; calls by dose curve; tested in HEK293 cells; note: potency is the fitted concentration of half-maximal effect; nearly all actives have a fitted effect of over 50% in size
VACV Venus inh = inhibitors of vaccinia virus (Venus reporter). Vaccinia virus Venus reporter expression, fluorescence. Potency, µM (series often up to 36.5 µM), inactives show at the top dose activity change, negative = inhibition, usual class: inhibitors. 330,000 compounds, 0.46% hits; calls by dose curve; tested in A549 cells; note: potency is the fitted concentration of half-maximal effect; nearly all actives have a fitted effect of over 30% in size
An asterisk follows results filed as active; i = inactive; ? = inconclusive; / = not tested or not shown; ! = a repeat was not active; [ ] = dose if it differs, or a comment. Rows were chosen to be rich in hits. Some 6.5% of all compounds tested hit in one or more screens of this group. % is set by controls: 0 for no effect and ±100 for the full control effect.

SMILES | HCMV antiviral | VACV mCherry inh | FMDV antiviral | MARV entry inh | LASV entry inh | VACV Venus inh
CCNC(=O)COc1ccc(/C=C2\COc3ccccc3C2=O)cc1OC | 73 | -7% | 28µM* | ? | 15µM* | -23%
Cn1c(=O)cc(OCCCC(=O)Nc2ccc(F)cc2)c2ccccc21 | -27 | -18% | -4% | -2%[46.1 µM] | 17%[46.1 µM] | -1%
C[C@H](Cc1ccc(O)c(O)c1)[C@@H](C)Cc1ccc(O)c(O)c1 | / | -17% | -27% | 14µM* | ? | -22%
COc1ccc(CCNC(=O)c2ccc3c(c2)NC(=O)CS3)cc1OC | 0 | i | -2% | -29%[46.1 µM] | -10%[46.1 µM] | -10%
COC1CC2C=C(C)C=CC=CC(=O)NC(c3ccccc3)CC=CCCC(O)CC(=O)C2=C1O (stereo not given) | -100* | 7.1µM* | 2.5µM* | / | / | 2.8µM*
CCCN1CNc2c(c(=O)[nH]c(=S)n2CCc2ccc(C)cc2)C1 | / | i | / | / | / | -6%
CCOC(=O)C1CCN(C(=O)Cn2ncc3c([nH]c4ccccc43)c2=O)CC1 | -68*! | -14% | -29% | 22%[46.1 µM] | 9%[46.1 µM] | -4%
CSc1ccc(/C=N/NC(=O)c2ccc(C)c(C)c2)cc1 | 4 | -12% | 23% | -19% | ? | -20%
CCN1CCCC1CNC(=O)C1=C(OC)CC(N(C)C)=C(NC(C)=O)C1 (stereo not given) | / | / | / | -21% | / | /
C=CCO[C@@H]1C=C[C@@H](c2ccccc2)O[C@@H]1COC | / | / | / | 18%[14.2 µM] | / | /
COc1cc(Cl)c(C)cc1NC(=O)CSCc1nc(-c2ccc(OC)c(OC)c2)no1 | 34 | i | -7% | / | -14%[46.1 µM] | 0%
COc1ccc(OC)c(C(C[N+](=O)[O-])c2c(C)cc3ccccn23)c1 (stereo not given) | 48 | -20% | 22µM* | ? | ? | -5%
Cc1ccccc1NC(=S)c1ccc2ccccc2n1 | -63* | / | 27% | / | / | /
COc1ccc(CCNC(=O)CC(c2ccccc2)c2cc(C)ccc2O)cc1OC (stereo not given) | / | / | 18µM* | / | / | /
CCN1C(=O)CC(=O)N(CC)C1=S | 10 | i | -26% | / | / | 1%
O=C(NCCCN1CCOCC1)C(=O)N/N=C/c1ccccc1Cl | 2 | / | 21% | / | / | /
CC(=O)OC(C)C1C2=C(C(=O)CC1(C)O)C(=O)c1c(ccc(-c3ccc4c(c3O)C(=O)C3=C(C4=O)C(C(C)OC(C)=O)C(C)(O)CC3=O)c1O)C2=O (stereo not given) | -68* | ? | 18µM* | -3% | -5%[46.1 µM] | 6%
CC(=O)Nc1ccc(NC2=C/C(=N/S(=O)(=O)c3cccs3)c3ccccc3C2=O)cc1 | -101* | ? | ? | 5µM* | ? | 11µM*
O=C(Nc1cccnc1Cl)c1cc([N+](=O)[O-])ccc1Cl | -75* | -19% | -14% | ? | ? | -8%
CC(C)(C)c1cc(NCc2ccccn2)n2ncc(-c3ccc(Cl)cc3)c2n1 | -15 | / | 4% | / | / | /
C/C(=N\NC(=O)Cc1ccccc1)c1cccs1 | 6 | -26% | / | 0% | -1% | -7%
COc1ccc(N2CCN(C(=O)C3CCN(S(=O)(=O)c4ccc(F)cc4)CC3)CC2)cc1 | -23 | -5% | -22% | 3%[46.1 µM] | -25%[46.1 µM] | -6%
Cc1ccc2c(c1)N(C(=O)Nc1cccc(C)c1C)CCO2 | -4 | -19% | -19% | / | -16%[46.1 µM] | -15%
CN1CCN(CCC(=O)N2c3ccccc3Sc3ccc(C(F)(F)F)cc32)CC1 | -27 | -19% | / | ? | -8% | -27%
CCOc1ccc(CN2CCN(S(=O)(=O)c3ccc(Cl)cc3)CC2)cc1 | -15 | -28% | -22% | / | ? | -25%
SMILES | HCMV antiviral | VACV mCherry inh | FMDV antiviral | MARV entry inh | LASV entry inh | VACV Venus inh
O=C(NCC(c1ccco1)N1CCCCC1)c1ccc(COc2ccc(Cl)cc2)cc1 (stereo not given) | -33 | ? | -23% | ? | 10µM* | -15%
O=S(=O)(Nc1cccc(Cl)c1)c1ccc2[nH]c3c(c2c1)CCCCCC3 | -34 | ? | 50% | / | ? | -21%
CC(C)Cn1c(SCC(=O)N2CCN(S(=O)(=O)c3ccccc3)CC2)nc2ccccc21 | -68* | -4% | / | ? | -12% | -12%
Cc1oc(-c2ccccc2NC(=O)C2CCC2)nc1CNC(=O)c1ccc2ccccc2c1 | / | -4% | 34% | / | / | 6%
Cc1cc(/C=C(\C#N)C(N)=O)c(C)n1-c1ccc(N2CCOCC2)c([N+](=O)[O-])c1 | -75* | ? | ? | ? | -23% | -15%
COc1ccccc1N1CCN(c2nc(CNC(=O)c3ccccc3F)nc3ccccc23)CC1 | / | -15% | 0% | / | / | 7%
CCOC(=O)c1c(Nc2ccc(C)c(C)c2)nnc(-c2ccccc2)c1-c1ccccc1 | -22 | 5% | -27% | -21%[46.1 µM] | -28%[46.1 µM] | 3%
Cc1nc(SCC(=O)c2cc(C)n(C3CC3)c2C)c2ccccc2n1 | ? | -10% | 10µM* | / | / | ?
O=C(C1CCN(CC2CC=CCC2)CC1)N(CCc1ccccc1)Cc1ccccc1 (stereo not given) | -19 | -10% | -4% | ? | ? | 1%
C[C@H](CO)N1C[C@H](C)[C@@H](CN(C)C(=O)Cc2cccnc2)Oc2ncc(C#CCc3ccccc3)cc2C1=O | -16 | / | / | / | / | /
COc1ccc(NC(=O)CN(C)C(=O)c2cccc(S(=O)(=O)N3CCN(c4ccc(F)cc4)CC3)c2)cc1 | -73* | / | ? | -1% | / | /
Cc1ccc(C(=O)C[n+]2ccc3ccccc3c2)cc1 | 15 | ? | 33% | ? | ? | -4%
CC(C)c1ccc(NC(=O)C2CCC(CNS(=O)(=O)c3ccc4c(c3)CCCC(=O)N4)CC2)cc1 (stereo not given) | -25 | ? | 25µM* | / | ? | ?
CCN(CC)S(=O)(=O)c1ccc(C)c(NC(=O)CNc2cccc(S(=O)(=O)N3CCOCC3)c2)c1 | -4 | -28% | -27% | 0%[46.1 µM] | -10% | -5%
O=c1cc(N2CCCCC2)c(-c2ccccc2)nn1Cc1ccc(Cl)cc1Cl | -24 | -22% | ? | ? | ? | -24%
CS(=O)(=O)c1ccc(Cn2c3c(c4cc(F)cc(F)c42)CCC[C@H]3CC(=O)O)cc1 | / | / | -22% | / | / | /
O=C(CSc1nnnn1C1CC1)N1CCN(Cc2ccccc2F)CC1 | -69* | / | -12% | / | / | /
Cc1cccnc1NC(=S)NC(=O)/C=C/c1ccccc1 | -29 | -1% | 25% | ? | 14%[46.1 µM] | -5%
C/C(=N\NC(=O)c1cc2ccccc2cc1O)c1ccccn1 | -99* | ? | ? | ? | ? | -9%
C/C(=N\NC(=O)c1nnn(-c2nonc2N)c1CN1CCc2ccccc21)c1ccccc1O | -98* | / | 5% | / | / | /
CCOCCN1CCN(c2c(C)c(C)nc3cc(-c4cc(OC)cc(OC)c4)nn23)CC1 | -84* | ? | -13% | -1% | -32% | -27%
CN(Cc1ccc(F)cc1)S(=O)(=O)c1nnc(NC(=O)c2ccc(F)cc2)s1 | 0 | -26% | -1% | / | 7%[46.1 µM] | -24%
COc1ccc2c(c1)c(C(=O)O)c(C)n2-c1ccc(Cl)cc1 | -63* | / | -16% | / | / | /
